Assay [1] relates to MCC-13. Description: qHTS assay to identify novel small-molecules to repurpose for Merkel cell carcinoma treatment (AID 1296009). Further: nearly all actives have a fitted effect of over 60% in size. The conditions noted are these: MCC and control cell lines, CellTiter-Glo viability, 72 h; series mostly up to 46 µM. Put shortly: (§1)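 Cell viability, measured as CellTiter-Glo luminescence, was normalized between DMSO and no-cell wells. The cells had been exposed to 8- or 11-point compound dilutions for 72 hr at 37 degree celsius.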
In general terms: qHTS replaces the single test concentration by a dilution series.

Assay [2] relates to MCC-26. Described as above. The note with it: MCC and control cell lines, CellTiter-Glo viability, 72 h; series mostly up to 46 µM. A digest of the protocol:
as §1

Assay [3] has as its system MKL-1. The description is as above. The note with it: MCC and control cell lines, CellTiter-Glo viability, 72 h; series mostly up to 46 µM. Put shortly: as §1
The subject of assay [4] is UISO. The description is as above. The note with it: MCC and control cell lines, CellTiter-Glo viability, 72 h; series mostly up to 46 µM. Put shortly:
as §1

In assay [5] the test system is WaGa. The assay is described as above. The conditions noted are these: MCC and control cell lines, CellTiter-Glo viability, 72 h; series mostly up to 46 µM. A digest of the protocol: as §1
For orientation: ATP-based viability assays read luminescence as a measure of living cells.

Assay [6] has as its system C33A. Description: Primary qHTS to identify gynecologic anti-cancer compounds using libraries of approved drugs and bioactive compounds (AID 1345084). Further: nearly all actives have a fitted effect of over 55% in size. The note with it: Gynecologic cancer cell panel viability, ATPlite luminescence, 48 h; series mostly up to 57.5 µM. Put shortly: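 Five-point cytotoxicity, 48 h drug exposure at 37 C, 5% CO2, on cells seeded 16 h beforehand. ATP content read by ATPlite luminescence.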

Assay [7] deals with MKL-2. The experiment in a line: qHTS assay to identify novel small-molecules to repurpose for Merkel cell carcinoma treatment (AID 1296009). Further: nearly all actives have a fitted effect of over 60% in size. The note with it: MCC and control cell lines, CellTiter-Glo viability, 72 h; series mostly up to 46 µM. Put shortly:
as §1

Where “and” joins values, the source holds several entries; their conditions need not be identical. Equal values may be shown once. Records with an inconclusive call do not appear. Calls of active or inactive are those of the source. The call rests on the fitted dose curve; in most records, active means well fitted curve in the direction sought with a large enough effect; inconclusive means small, poorly fitted or top-dose-only effect, or another doubt; inactive means no such curve, though single readings can be large; an effect the other way counts as inactive or inconclusive.
Potency means the concentration at half of the fitted maximal effect.

For `CC[C@H]1C[C@H]2[C@@H]3CCC4=CC(=O)CC[C@@H]4[C@H]3CC[C@]2(C)[C@H]1O`, the Potency result in assay [1], in assay [2], in assay [3], in assay [4] and in assay [5] was “inactive” in each case.
In the case of `Clc1ccc(CO/N=C(\Cn2ccnc2)c2ccc(Cl)cc2Cl)c(Cl)c1`, the Potency entry in assay [2] and in assay [6] was “inactive” throughout.
For `CN1C(=O)[C@@H](NC(=O)c2cc3ccccc3[nH]2)N=C(c2ccccc2)c2ccccc21`, the Potency entry in assay [1], in assay [3], in assay [7], in assay [5] and in assay [6] was “inactive” in each case.
Take `Nc1ccc(Cl)cc1C(=O)c1ccccc1F`: the Potency entry in assay [1], in assay [2], in assay [3], in assay [7], in assay [5] and in assay [6] was “inactive” each time.
As to `Clc1ccc(C(OCCN2CCCCC2)c2ccccc2)cc1` (centres undefined), the Potency result in assay [1], in assay [2], in assay [3], in assay [7] and in assay [6] was “inactive” each time.
As for `Cc1cccc(Cc2cnc[nH]2)c1C`, the Potency result in assay [1], in assay [2], in assay [3], in assay [7], in assay [5] and in assay [6] was “inactive” in each case.
Turning to `CCOC(=O)C1(c2ccccc2)CCN(CCc2ccc(N)cc2)CC1`, the Potency result in assay [1], in assay [2], in assay [3], in assay [7], in assay [5] and in assay [6] was “inactive” throughout.
As to `CC[C@]1(O)CC[C@H]2[C@@H]3CCC4=CCCC[C@@H]4[C@H]3CC[C@@]21C`, the Potency entry in assay [2], in assay [3], in assay [7] and in assay [5] was “inactive” each time.
As for `COc1ccc2c3c1O[C@H]1[C@@H](O)C=C[C@H]4[C@@H](C2)N(C)CC[C@@]341`, the Potency in assay [1] was 23.8 µM (active); in assay [3] it was 10.7 µM (active); in assay [7] it was 2.12 µM (active); in assay [4], 15 µM (active); in assay [5], 5.34 µM (active).
Consider `COc1ccc2c(C(=O)c3ccc(Cl)cc3)c(C)n(CC(=O)O)c2c1`, for which the Potency in assay [4] was 26.6 µM (active). The Potency result in assay [6] is “inactive”.
Turning to `CN1C(=O)CN=C(c2ccccc2)c2cc(Cl)ccc21`, the Potency entry in assay [2], in assay [3], in assay [7], in assay [4], in assay [5] and in assay [6] was “inactive” each time.
Consider `CN(C)C(=S)SSC(=S)N(C)C`, for which the Potency in assay [2] was 0.299 µM (active); in assay [3], 0.596 µM (active); in assay [7], 0.596 µM (active); in assay [4], 0.211 µM (active); in assay [5], 0.668 µM (active); in assay [6] it was 1.26 µM (active).
`CCCCCCCCCCCC[N+](C)(C)CCOc1ccccc1`: the Potency was 23.7 µM (active) in assay [2]; 2.66 µM (active) in assay [3]; 1.06 µM (active) in assay [7]; 9.44 µM (active) in assay [4]; 4.22 µM (active) in assay [5].
`C[C@]12CC[C@H](O)CC1=CC[C@@H]1[C@@H]2CC[C@]2(C)C(=O)CC[C@@H]12`: the Potency result in assay [6] is “inactive”.
`O=C1NCN(c2ccccc2)C12CCN(CCCOc1ccc(F)cc1)CC2`: the Potency entry in assay [1], in assay [3], in assay [7], in assay [4], in assay [5] and in assay [6] was “inactive” throughout.
Turning to `C[C@H](CN1CCOCC1)C(C(=O)N1CCCC1)(c1ccccc1)c1ccccc1`, the Potency entry in assay [1], in assay [2], in assay [3], in assay [7] and in assay [6] was “inactive” throughout.
Take `NC1(c2ccccc2)CCCCC1`: the Potency entry in assay [1], in assay [2], in assay [3] and in assay [4] was “inactive” throughout.
In the case of `C[C@@H]1C[C@@H]([C@H](O)CC2CC(=O)NC(=O)C2)C(=O)[C@@H](C)C1`, the Potency in assay [1] is 944 nM (active) and 4.69 µM (active); in assay [3] it was 1.66 µM (active); in assay [7], 2.09 µM (active); in assay [4], 1.06 µM (active) and 1.18 µM (active); in assay [5] it was 5.9 µM (active).
Take `c1ccc2c(c1)Sc1ccccc1N2CC1CN2CCC1CC2` (centres undefined): the values for the Potency in assay [3], in assay [7] and in assay [4] were 23.7 µM (active), 11.9 µM (active) and 26.6 µM (active), respectively.
Consider `CNC(C)Cc1ccc2c(c1)OCO2` (centres undefined), for which the Potency entry in assay [1], in assay [7] and in assay [6] was “inactive” in each case.
Take `CNC(=O)Oc1cccc2ccccc12`: the Potency entry in assay [6] is “inactive”.
Consider `COc1cc(CC(C)N)c(OC)cc1Br` (centres undefined), for which the Potency was 3.18 µM (active) in assay [7] and 50.4 µM (active) in assay [5].
`CCC(OC(C)=O)C(CC(C)NC)(c1ccccc1)c1ccccc1` (centres undefined): the Potency in assay [4] is 49.1 µM (active).
As for `CC[n+]1c(-c2ccccc2)c2cc(N)ccc2c2ccc(N)cc21`, the Potency in assay [3] was 0.668 µM (active); in assay [7] it was 0.944 µM (active); in assay [4], 7.5 µM (active); in assay [5] it was 0.75 µM (active); in assay [6] it was 1.12 µM (active).
With `CCO[C@H]1O[C@@H]2OC3(C)CC[C@H]4[C@H](C)CC[C@@H]([C@H]1C)[C@@]24OO3`, the Potency result in assay [1], in assay [2], in assay [3] and in assay [6] was “inactive” throughout. For the same compound, the Potency in assay [5] was 18.8 µM (active).
Take `CC[C@H](O)C(C[C@H](C)N(C)C)(c1ccccc1)c1ccccc1`: the Potency result in assay [6] is “inactive”.
For the compound `O=C(O)CCCCCCNC1c2ccccc2CCc2ccccc21`, the Potency result in assay [1], in assay [2], in assay [3], in assay [7], in assay [5] and in assay [6] was “inactive” throughout.
Regarding `C=CC[C@]1(O)CC[C@H]2[C@@H]3CCC4=CC(=O)CCC4=C3C=C[C@@]21C`, the Potency result in assay [1], in assay [2], in assay [3] and in assay [4] was “inactive” throughout.
In the case of `COc1ccc2[nH]cc(CCN(C(C)C)C(C)C)c2c1`, the Potency result in assay [1], in assay [2], in assay [3], in assay [4], in assay [5] and in assay [6] was “inactive” in each case.
On to `C[C@@H]1O[C@@H](O[C@@H]2C=C3CC[C@@H]4[C@H](CC[C@]5(C)[C@@H](c6ccc(=O)oc6)CC[C@]45O)[C@@]3(C)CC2)[C@H](O)[C@H](O)[C@H]1O`, for which the Potency in assay [1] is 0.0033 µM (active); in assay [3], 0.0094 µM (active); in assay [7] it was 0.0084 µM (active); in assay [4], 0.0038 µM (active); in assay [5], 0.0027 µM (active).
Regarding `CCCN(CCC)CCc1c[nH]c2ccccc12`, the Potency result in assay [1], in assay [2], in assay [3], in assay [7], in assay [5] and in assay [6] was “inactive” throughout.
With `Cc1nnc2n1-c1sc(CCc3ccc(CC(C)C)cc3)cc1C(c1ccccc1Cl)=NC2C` (centres undefined), the Potency result in assay [2] was “inactive”. Moreover, the Potency was 11.9 µM (active) in assay [7] and 16.8 µM (active) in assay [4].
As to `CC(=O)OC1(c2ccccc2)CCN(CCc2ccccc2)CC1`, the Potency result in assay [3] and in assay [6] was “inactive” in each case. In addition, in assay [4], the Potency was 24.8 µM (active).
As for `C[C@]12C=CC(=O)C=C1CC[C@@H]1[C@@H]2CC[C@@]2(C)[C@H]1CC[C@]2(C)O`, the Potency result in assay [1], in assay [2], in assay [3], in assay [7] and in assay [6] was “inactive” throughout.
As to `CCC(=O)C(CCN(C)C)(c1ccccc1)c1ccccc1`, the Potency result in assay [1], in assay [2], in assay [3], in assay [4] and in assay [6] was “inactive” in each case.
Turning to `N#Cc1nn(-c2c(Cl)cc(C(F)(F)F)cc2Cl)c(N)c1S(=O)C(F)(F)F` (centres undefined), the Potency result in assay [1], in assay [2] and in assay [6] was “inactive” each time. In assay [7], the Potency was 23.7 µM (active).
For `CC(CC(C#N)(c1ccccc1)c1ccccc1)N(C)C` (centres undefined), the Potency result in assay [2], in assay [3] and in assay [6] was “inactive” throughout. Also, the Potency in assay [5] is 43.3 µM (active).
Take `CCc1cc(OC)c(C[C@H](C)N)cc1OC`: the Potency entry in assay [1], in assay [2], in assay [3], in assay [7], in assay [5] and in assay [6] was “inactive” in each case.
Consider `Clc1ccc(CSC(Cn2ccnc2)c2ccc(Cl)cc2Cl)cc1` (centres undefined), for which the Potency is 13.3 µM (active) in assay [7] and 26.6 µM (active) in assay [4].
